Measurements as given in the supplement of paper PMC10338343.
± gives the standard deviation. Whole data set: some 8,200 sequences, median “pre-steady-state target cleavage rate” near 0.024, cut for the highest 2% near 1.3. Many of the other results were omitted from the sample, so the highest values are more common in it than they were.

Test system: MIWI (PIWIL1) piRISC loaded with L1MC piRNA (30 nt)
Assay: pre-steady-state target cleavage rate (min^-1); MIWI and MILI are mouse PIWI proteins and EfPiwi is from a freshwater sponge; tags in brackets are library labels; higher = faster piRNA-guided slicing of the target
Details: guide: L1MC piRNA 5'p-UAACUAAAUACUAUGCAAGCUGUAGGUCCU
Summary of the method: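 Cleave-'n-Seq reactions paired 0.1 nM transcribed, DNA-blocked target RNA library with 1 nM active affinity-purified piRISC holding one synthetic guide, plus or minus 500 nM GTSF1 partner protein, in HEPES–potassium acetate buffer at 33 °C for 0–8 or 0–960 min. After sequencing of uncleaved targets and normalisation to depth and weakly complementary targets, the pre-steady-state cleavage rate was taken from a burst-and-steady-state fit. Three trials were pooled, and k3 was capped at 0.0001 min^-1.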

[1] = auxiliary factor: 500 nM mouse GTSF1
[2] = auxiliary factor: none (no GTSF1)

Row | Sequence | pre-steady-state target cleavage rate [1] | pre-steady-state target cleavage rate [2]
1 | AGGACCUACAGCUUGGAUAGUAUUAAGUUA | 0.722 ± 0.072 | 0.0226 ± 0.004
2 | UCGACCUACAGCUUGGUUAGUAUUUAGUUA | 1.42 ± 0.058 | 0.00908 ± 0.0026
3 | AGGAGCUACAGCUUGCAUAGUAUUUAGUAA | 1.02 ± 0.092 | 0.0616 ± 0.012
4 | UCCUCCUACAGUUGCAUAGUAUUUAGUUA | 0.742 ± 0.046 | 0.00376 ± 0.0017
5 | UGGACCUACAGACUUGCAUAGUAUUUAGUUA | 1.13 ± 0.1 | 0.0446 ± 0.0075
6 | UCCACCUACAGCUUAGCAUAGUAUUUAGUUA | 1.02 ± 0.03 | 0.0144 ± 0.0034
7 | UCCACGAUCAGCUUGCAUAGUAUUUAGUUA | 1.55 ± 0.058 | 0.0711 ± 0.013
8 | UCCUGGAUCAGCUUGCAUAGUAUUAAGAUA | 0.265 ± 0.05 | 0.00645 ± 0.0033
9 | UGGACCUAGUGCUUGCAUAGUAUUUAGUUA | 0.979 ± 0.061 | 0.0419 ± 0.0095
10 | UCCUGGUACAGCUUGGUUAGUAUUUAGUAA | 0.412 ± 0.079 | 0.0101 ± 0.0031
11 | UCCUGCUACAGCUUGCUUAGUAUAUAGUUA | 0.404 ± 0.038 | 0.0128 ± 0.0044
12 | UCCUGGAUGUCCUUGCAUAGUAUUGAGUUA | 0.142 ± 0.031 | 0.00653 ± 0.0024
13 | UCCUCCAACAGCUUGCAUAGUAUUUAGAUA | 0.491 ± 0.042 | 0.0201 ± 0.0048
14 | UGGACCUACCAGCUUGCAUAGUAUUUAGUUA | 1.25 ± 0.1 | 0.0599 ± 0.013
15 | UGGACCUACGAGCUUGCAUAGUAUUUAGUUA | 0.657 ± 0.11 | 0.0557 ± 0.013
16 | UCCUCCUACAGCUUGCAAAGUAUUUACAAA | 0.267 ± 0.036 | 0.00344 ± 0.0031
17 | UCCACCUACAGCUUGCAUAGUAUUUAGUUA [g2:g27:cont:t1A] | 0.987 ± 0.051 | 0.0744 ± 0.015
18 | AGGACCUACAGCAUGCAUAGUAUUUAGUAA | 0.986 ± 0.075 | 0.0556 ± 0.014
19 | UGGACCUACAGCAAGCAUAGUAUUUAGUUA | 1.34 ± 0.1 | 0.00929 ± 0.0027
20 | UCCUGCAACAGCAUGCAUAGUAUUUAGUUA | 1.36 ± 0.087 | 0.0331 ± 0.0088
21 | UCCUGGAUCAGGAAGCAUAGUAUUUAGUUA | 0.00993 ± 0.0028 | 

Row | Sequence | pre-steady-state target cleavage rate [1] | pre-steady-state target cleavage rate [2]
22 | AGGAGCUACAGCUUGCUUAGUAUUUAGUUA | 1.3 ± 0.061 | 0.0523 ± 0.011
23 | UCCACCUACAGCUUGCUUAGUAUUUAGUAA | 0.484 ± 0.044 | 0.0103 ± 0.0023
24 | UGGACCUACAGCUUUGCAUAGUAUUUAGUUA | 1.43 ± 0.11 | 0.0449 ± 0.011
25 | UGCUGCUACAGCUUGCAUAGUAUUUAGUAA | 0.875 ± 0.084 | 0.0204 ± 0.0041
26 | UCGUCCUACAGCUUGCAUAGUAAUUAGUUA | 0.874 ± 0.027 | 0.0282 ± 0.006
27 | UCCACCUACAGCUUCCAUAGAAUUUAGUUA | 0.0393 ± 0.015 | 
28 | UCCUCGAACAGCUUGCAUAGUAUUUAGUUA | 1.39 ± 0.039 | 0.0825 ± 0.015
29 | AGGACGUACAGCUUGCUUAGUAUUUAGUUA | 1.31 ± 0.055 | 0.0487 ± 0.0095
30 | UCCACCUACUGCUUGCAAAGUAUUUAGUUA | 0.623 ± 0.025 | 0.0305 ± 0.0052
31 | UCCUGGAUGAGCUUGCAUAGUAUAUUAGUUA | 0.464 ± 0.04 | 0.00823 ± 0.004
32 | UGCUCCUACAGCUUGCAUAGUAUUUAGUUA | 1.33 ± 0.047 | 0.0726 ± 0.012
33 | UCCUGGAUCAGGUUGCAAAGUAUUUAGUUA | 0.391 ± 0.036 | 0.0061 ± 0.0023
34 | UCCUGGUAAAGCUUGCAUAGUAUUUAGUUA | 0.551 ± 0.037 | 0.0419 ± 0.0086
35 | UCGACCUACAGCUUGCAUGUAUUUAGUUA | 0.479 ± 0.05 | 0.00292 ± 0.0025
36 | UGCUCCUACAGCUUGCAUAGUAUUUAGUAA | 1.07 ± 0.045 | 0.0382 ± 0.0079
37 | AGGACCAACAGCUUGCAUAGUAUUUAGAAA | 0.624 ± 0.071 | 0.033 ± 0.012
38 | AGGACCUACAGCUUGCAAAGUAUUUAGUUA | 1.26 ± 0.053 | 0.0478 ± 0.0089
39 | UCCUCCUACAGCUUGCAUAGUUAAUAGAAA | 0.0486 ± 0.014 | 
40 | AGGACCUACAGGAAGCAUAGUAUUUUCAAA | 0.132 ± 0.024 | 
41 | UCUACCUACAGCUUGCAUAGUAUUUAGUUA | 1.4 ± 0.043 | 0.0731 ± 0.013
42 | UCCUGCUACAGCUUGGAAAGUAUUUAGUUA | 0.903 ± 0.053 | 0.00754 ± 0.0024

Row | Sequence | pre-steady-state target cleavage rate [1] | pre-steady-state target cleavage rate [2]
43 | AGGACCAACAGCUAGCAUAGUAUUUAGUUA | 1.08 ± 0.052 | 0.038 ± 0.01
44 | UGGACCUACAGUUUGCAUAGUAUUUAGUUA | 1.5 ± 0.088 | 0.0675 ± 0.013
45 | UGGUCGUACAGCUUGCAUAGUAUUUAGUUA | 1.33 ± 0.056 | 0.073 ± 0.0095
46 | AGGACCUACAGCUUGCAUAGUAUUUUGUUA | 0.949 ± 0.064 | 0.0718 ± 0.016
47 | UCCUCCUACUGCUUGCAUAGUAUUUAGAUA | 0.185 ± 0.024 | 0.0115 ± 0.002
48 | UGCACCUACACCUUGCAUAGUAUUUAGUUA | 0.967 ± 0.059 | 0.0415 ± 0.0067
49 | UCCUGGAUGUGCUUGCAUAGUAUUUUGUAA | 0.0569 ± 0.016 | 0.00775 ± 0.0023
50 | UCGACCUACAGCUUGCUUAGUAUUUUCAAA | 0.329 ± 0.048 | 
51 | UCCUGGAUCAGCUUGCAUAGUAUUUUGAUA | 0.17 ± 0.032 | 0.0123 ± 0.004
52 | UCCACCAACUGCUUGCAUAGUAUUUAGUUA | 0.828 ± 0.036 | 0.0532 ± 0.0097
53 | UCCUGGUACAGCUUGCAUAGUAUUAUCAAA [g7:g24:cont:t1A] | 0.124 ± 0.024 | 
54 | UCCUCGUACAGCUUGCAAAGUAUUUAGUUA | 1.32 ± 0.048 | 0.0595 ± 0.012
55 | UCGAGCAACAGCUUGCAUAGUAUUUAGUUA | 1.29 ± 0.044 | 0.076 ± 0.013
56 | UCCUGGAACAGCUUGCACAGUAUUUAGUUA | 1.01 ± 0.035 | 0.0853 ± 0.018
57 | UCCUGCUUACAGCUUGCAUAGUAUUUAGUUA | 1.48 ± 0.13 | 0.0826 ± 0.02
58 | UCCUGGAUGAGCUUGCAUAGUAUUAUGUUA | 0.194 ± 0.027 | 0.0102 ± 0.0042
59 | AGGACCUUCAGCUUGCAUAGUAUUUAGUAA | 1.07 ± 0.079 | 0.0632 ± 0.012
60 | UCCUGGAUGUGCUUGCAAAGUUUUUAGUUA | 0.00751 ± 0.0037 | 0.00575 ± 0.002
61 | UCCUGGUACACGUUGCAUAGUAUUUUCAAA | 0.0245 ± 0.013 | 
62 | UCCACCUACAGCUUGGAUAGUAUUUUCAAA | 0.0295 ± 0.012 | 
63 | UCGACCUACUGCUUGCAUAGUAUUUAGAUA | 0.273 ± 0.023 | 0.0197 ± 0.0035
